Sampled rows, rich in hits. Any-hit rate of the full collection: about 1.6%.
PREPL inh – human PREPL enzyme inhibition. AID 2751. recombinant PREPL, fluorescence polarization activity-based probe. actives 0.68% (n = 320,000). inhibition, % at 5.96 µM. Q4J6C6; in the data active means inhibition above about 43%
MEX-5 binding – C. elegans MEX-5 TCR-2 RNA binding activity; actives 0.38% (n = 300,000); activity score (negative = inhibition of binding), % at 10 µM; MEX-5/FITC-TCR2 RNA binding, fluorescence polarization; active compounds read low; AID 1832;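 active means inhibition past about -25% in most replicates, and total fluorescence under double the plate's negative control median, limit read from the data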
Fam108B inh – counter-screen for RBBP9 inhibitors: inhibitors of mouse Fam108B | inhibition, % at 9.51 µM | recombinant Fam108B, FP-Rh probe fluorescence polarization | AID 1947 | actives 0.33% (n = 300,000);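 active means inhibition above the screen mean inhibition plus 3 SD, computed separately per campaign, cut at about 18% in these data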;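 further: inhibitors lower polarization as less probe binds the enzyme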
PME-1 primary – PME-1 (human) inhibition; Q9Y570; recombinant PME-1, FP-Rh probe fluorescence polarization; inhibition, % at 5.9 µM; actives 0.53% (n = 320,000);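 active means inhibition above the campaign mean of all compounds plus 3 SD, cut at about 26% in these data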;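 further: competitive labeling of PME-1 active site by serine hydrolase directed probe; inhibitors block probe labeling so polarization falls and inhibition rises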
LYPLA2 inh – blocks human lysophospholipase 2, a PME1 counter-screen; O95372; recombinant LYPLA2, FP-Rh probe fluorescence polarization; inhibition, % at 5.9 µM; actives 0.38% (n = 320,000);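 active means inhibition above the screen-wide mean plus 3 SD, limit set per campaign, cut at about 26% in these data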
LYPLA1 inh – blocks human lysophospholipase 1, a PME1 counter-screen. inhibition, % at 5.9 µM. recombinant LYPLA1, FP-Rh probe fluorescence polarization. actives 0.16% (n = 320,000). O75608;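 active means inhibition above the mean of all tested compounds plus 3 SD, set per campaign, cut at about 14% in these data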;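 further: inhibitors block serine hydrolase probe labeling of LYPLA1 so polarization falls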
Target sequence (O75608 whole entry, looked up): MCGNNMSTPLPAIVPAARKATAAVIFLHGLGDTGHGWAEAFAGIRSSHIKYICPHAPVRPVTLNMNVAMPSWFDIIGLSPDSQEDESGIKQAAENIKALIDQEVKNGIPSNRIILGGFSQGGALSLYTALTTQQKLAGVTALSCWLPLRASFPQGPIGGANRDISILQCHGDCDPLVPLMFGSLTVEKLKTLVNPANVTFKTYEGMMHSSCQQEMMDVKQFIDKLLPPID
A number is an active result; 0 = inactive; - = no result given.

SMILES	PREPL inh	MEX-5 binding	Fam108B inh	PME-1 primary	LYPLA2 inh	LYPLA1 inh
C#CCOCCOCCOCCNc1nc(N2CCN(C(=O)CCCCCCCCCCNC(=O)[C@H](CCC(=O)O)n3cc(CCCCCN)nn3)CC2)nc(N2CCN(C(=O)CCCCCCCCCCNC(=O)[C@@H]([C@H](C)O)n3cc(C)nn3)CC2)n1	0	-	0	0	0	0
COc1ccc(-n2c(C)cc(/C=C3\SC(=O)NC3=O)c2C)cc1	0	0	0	0	0	0
COC(=O)c1ccc(OCCOCCOc2cccc3ccc(C)nc23)cc1	0	0	0	0	0	0
COc1ccc(N(C(=O)CCl)C(C)(C(=O)Nc2c(C)cccc2C)c2ccccn2)cc1 (stereo not drawn)	0	-30	0	0	0	0
O=C(Cn1cnc2c(nnn2Cc2ccc(F)cc2)c1=O)NCc1ccco1	0	0	0	0	0	0
CSc1ccccc1C(=O)NCCCn1ccnc1	0	0	0	144	0	0
COc1ccc(C2C(C(C)=O)=C(C)N=c3s/c(=C\c4cc(C)n(C)c4C)c(=O)n32)c(OC)c1 (stereo not drawn)	0	-38	0	0	0	0
Cc1cc(C)n2nc(SCc3cc(=O)oc4ccc5ccccc5c34)nc2n1	47	0	0	0	0	0
CC(=O)c1c(C)[nH]c(C(=O)Nc2nc(-c3ccc(Cl)cc3)cs2)c1C	0	0	0	51	0	0
CCC(=NCc1ccc(Cl)c(Cl)c1)c1nc(-c2ccco2)oc1O	74	0	0	0	0	0
Cc1ccc(NC(=O)COC(=O)c2cccc3c2C(=O)c2ccccc2C3=O)c(C)c1	0	-	0	85	0	0
CC(=O)c1cccc(NC(=O)CN(C)S(=O)(=O)c2ccc3c(c2)CCC(=O)N3)c1	0	0	0	0	0	0
Cn1c(=O)c2[nH]c(N=NNc3ccccc3F)nc2n(C)c1=O	0	-34	0	0	0	0
Cc1ccccc1NN=Nc1nc2c([nH]1)c(=O)n(C)c(=O)n2C	0	-	0	0	0	0
COc1ccc(N2CCN(C3CC(=O)N(Cc4ccccc4)C3=O)CC2)cc1 (stereo not drawn)	0	0	0	0	0	0
CCN(CC)CCCNC(=O)C1c2ccccc2C(=O)N(CCOC)C1c1ccc(F)cc1 (stereo not drawn)	0	0	0	0	0	0
CCOc1ccc(-c2c[n+]3c(n2-c2ccccc2)CCCCC3)cc1	0	0	0	0	0	0
O=C(COC(=O)c1cccc2c1C(=O)c1ccccc1C2=O)NC1CCCCC1	0	0	0	41	0	0
O=C1NCCN(Cc2cccc(Oc3ccccc3)c2)C1CC(=O)N1CCCO1 (stereo not drawn)	0	0	0	0	0	0
O=C(O)CN1C(=O)/C(=C\c2cc(Br)ccc2OCc2ccc(Cl)cc2)SC1=S	-	0	-	-	-	-
CN1CCc2cc3c(c4c2[C@H]1[C@H](O)c1ccccc1-4)OCO3	0	-84	0	0	0	0
CC(=O)/C(N=Nc1nc2c([nH]1)c(=O)n(C)c(=O)n2C)=C(\C)O	0	-36	0	0	0	0
Cc1ccc(CNC(=O)c2ccc3c(=O)c(O)c(-c4ccc(C)cc4)[nH]c3c2)cc1	0	0	0	0	0	0
Oc1ccc(CN2CCc3ccccc3C2)c2cccnc12	45	0	0	0	0	0
Cc1nn(CCC(=O)NNC(=S)Nc2cccc(Cl)c2)c(C)c1[N+](=O)[O-]	0	0	0	0	0	0
Cc1ccc(C)c(OCCCC(=O)Nc2ccccc2C(N)=O)c1	0	0	0	0	0	0
CCOC(=O)CSc1nc2ccc(N3CCOCC3)cc2c(=O)n1Cc1ccc2c(c1)OCO2	52	0	0	0	0	0
C=CCOc1cccc(C2C(C(=O)c3ccc(C)o3)=C(O)C(=O)N2c2nccs2)c1 (stereo not drawn)	0	-49	0	0	0	0
Fc1ccc(-c2ccnn2-c2ccccc2)cc1	0	0	0	0	0	0
COc1cccc(-c2nnc(NC(=O)c3ccc(S(=O)(=O)N4CCOCC4)cc3)o2)c1	0	0	0	0	0	0
